Compounds without any hit were thinned out: in the full panel of roughly 79,000, 15% have a hit. Activity calls are given as the source filed them. Rule as the data show it: active = growth inhibition above about 70%; inactive = the rest.
Legend:
[1] = NCI Yeast Anticancer Drug Screen. Data for the rad52 strain (AID 147);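 also: 0% = growth of vehicle-treated control cultures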; conditions: S. cerevisiae rad52 mutant growth inhibition, stronger effect = higher value
Outline: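 Growth of repair-deficient yeast cells was compared between compound-treated and vehicle-treated cultures to give percent inhibition.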

[2] = NCI Yeast Anticancer Drug Screen. Data for the wt1 strain (AID 149);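 also: 0% = growth of vehicle-treated wt1 cultures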; conditions: S. cerevisiae wt1 strain (SPY 50644) growth inhibition, stronger effect = higher value
Outline: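 Measured: growth of wt1 yeast under compound versus vehicle treatment, reported as inhibition.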

[3] = NCI Yeast Anticancer Drug Screen. Data for the rad50EPP+ strain (AID 151);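 also: 0% = growth of vehicle-treated control cultures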; conditions: S. cerevisiae rad50 mutant strain, stronger effect = higher value
Outline: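 Measured: growth inhibition of rad50EPP+ yeast. Reference: vehicle-treated controls. Screen uses strains with defined genetic alterations in DNA damage repair or cell cycle control.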

[4] = NCI Yeast Anticancer Drug Screen. Data for the mgt1 strain (AID 153); conditions: S. cerevisiae mgt1 mutant growth inhibition, stronger effect = higher value
Outline: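 Compounds were applied to mgt1 mutant yeast, and growth was then compared against vehicle-treated control cultures to give percent inhibition.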

[5] = NCI Yeast Anticancer Drug Screen. Data for the rad50 strain (AID 155);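 also: 0% = growth of vehicle-only cultures of the same strain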; conditions: S. cerevisiae rad50 strain growth inhibition, stronger effect = higher value
Outline: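 Growth of the mutant yeast was measured after compound exposure and referenced to vehicle-treated cultures.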

[6] = NCI Yeast Anticancer Drug Screen. Data for the mec2-1 strain (AID 157); conditions: S. cerevisiae mec2-1 strain, stronger effect = higher value
Outline: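 Compounds were applied to mec2-1 yeast cells. Their growth was then compared with that of vehicle-treated cultures to give growth inhibition.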

[7] = NCI Yeast Anticancer Drug Screen. Data for the rad14 strain (AID 159);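 also: 0% = growth of vehicle-treated control cultures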; conditions: S. cerevisiae rad14 strain growth inhibition, stronger effect = higher value
Outline: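 Here, inhibition of yeast growth was measured after compound exposure, using a strain with a genetic defect in DNA damage repair and vehicle-treated cultures as the reference.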

[8] = NCI Yeast Anticancer Drug Screen. Data for the sgs1 mgt1 strain (AID 161);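 also: 0% = growth of cultures given vehicle only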; conditions: S. cerevisiae sgs1 mgt1 strain, stronger effect = higher value
Outline: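 Yeast cells carrying a defined DNA-repair defect were exposed to test compounds. Growth inhibition was measured relative to vehicle-treated controls.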

[9] = NCI Yeast Anticancer Drug Screen. Data for the CLN2oe strain (AID 163);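 also: 0% = growth of vehicle-only control cultures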; conditions: S. cerevisiae CLN2oe strain, stronger effect = higher value
Outline: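 Cells of an engineered yeast line with disturbed cell-cycle regulation are treated with compound. Inhibition of growth is then calculated relative to the vehicle-treated reference.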

[10] = NCI Yeast Anticancer Drug Screen. Data for the cln2 rad14 strain (AID 165);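 also: 0% = growth equal to vehicle treated cultures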; conditions: S. cerevisiae cln2 rad14 strain, stronger effect = higher value
Outline: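 Strain: cln2 rad14 yeast, altered in cell cycle control and DNA damage repair. Read-out: growth inhibition vs vehicle.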

[11] = NCI Yeast Anticancer Drug Screen. Data for the bub3 strain (AID 167); conditions: S. cerevisiae bub3 mutant strain, stronger effect = higher value
Outline: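 Whole-cell yeast assay. The mutant strain was incubated with compounds, and growth inhibition was determined by comparison with vehicle-treated cells.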

[12] = NCI Yeast Anticancer Drug Screen. Data for the wt2 strain (AID 169);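 also: 0% = growth of vehicle-treated yeast cultures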; conditions: S. cerevisiae wt2 strain growth inhibition, stronger effect = higher value
Outline: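 Growth of compound-treated yeast is measured and expressed as inhibition relative to vehicle-only controls.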

[13] = NCI Yeast Anticancer Drug Screen. Data for the mlh1 strain (AID 171);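 also: 0% = growth of vehicle-treated control cultures of the same strain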; conditions: S. cerevisiae mlh1 strain growth inhibition, stronger effect = higher value
Outline: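 Test agents were incubated with yeast bearing a defined DNA damage repair or cell cycle control alteration; values are growth inhibition normalised to vehicle-treated cultures.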

[14] = NCI Yeast Anticancer Drug Screen. Data for the sgs1 strain (AID 173);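 also: 0% = growth of vehicle-only control cultures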; conditions: S. cerevisiae sgs1 mutant, stronger effect = higher value
Outline: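 Strain with an altered DNA repair or cell cycle pathway exposed to compound. Growth then measured. Value = inhibition versus vehicle control.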

[15] = NCI Yeast Anticancer Drug Screen. Data for the mlh1 rad18 strain (AID 175); conditions: S. cerevisiae mlh1 rad18 strain growth inhibition, stronger effect = higher value
Outline: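 A repair-deficient yeast strain is exposed to test compound, and growth is scored relative to vehicle-treated controls.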

[16] = NCI Yeast Anticancer Drug Screen. Data for the rad18 strain (AID 177); conditions: S. cerevisiae rad18 mutant growth inhibition, stronger effect = higher value
Outline: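 DNA-repair-defective yeast; compound treatment; growth inhibition scored against vehicle.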

[17] = at 5.0 µM (retest, dose inferred, filed as 0.5)
[18] = at 50.0 µM (retest, dose inferred, filed as 5.0)

Measured: growth inhibition

O=C(N=Nc1cc(Cl)ccc1Cl)NNc1cc(Cl)ccc1Cl
inactive: [1]; at 1.2 µM -2% | [1]; at 3.7 µM -4% | [1]; at 11.0 µM -3% | [1]; at 33.0 µM -2% | [1]; at 100.0 µM 2% | [2]; at 1.2 µM -2% | [2]; at 3.7 µM 0% | [2]; at 11.0 µM -1% | [2]; at 33.0 µM 0% | [2]; at 100.0 µM 4% | [3]; at 1.2 µM -1% | [3]; at 3.7 µM -3% | [3]; at 11.0 µM -1% | [3]; at 33.0 µM -3% | [3]; at 100.0 µM 4% | [4]; at 1.2 µM -3% | [4]; at 3.7 µM -4% | [4]; at 11.0 µM 17% | [4]; at 33.0 µM -12% | [4]; at 100.0 µM 2% | [5]; at 1.2 µM -2% | [5]; at 3.7 µM -2% | [5]; [17] -2% | [5]; at 11.0 µM -23% | [5]; at 33.0 µM -1% | [5]; at 100.0 µM 3% | [6]; at 1.2 µM -1% | [6]; at 3.7 µM 0% | [6]; [17] 19% | [6]; at 11.0 µM 3% | [6]; at 33.0 µM -1% | [6]; at 100.0 µM 4% | [7]; at 1.2 µM -3% | [7]; at 3.7 µM -4% | [7]; at 11.0 µM -5% | [7]; at 33.0 µM 2% | [7]; at 100.0 µM 3% | [8]; [17] 3% | [8]; at 50.0 µM 66.5% | [9]; at 1.2 µM 0% | [9]; at 3.7 µM -7% | [9]; at 11.0 µM 0% | [9]; at 33.0 µM 0% | [9]; at 100.0 µM 9% | [10]; [17] 39% | [11]; at 1.2 µM -1% | [11]; at 3.7 µM 2% | [11]; [17] -30% | [11]; at 11.0 µM 3% | [11]; at 33.0 µM -7% | [11]; at 50.0 µM 60.1% | [11]; at 100.0 µM -6% | [12]; at 1.2 µM -1% | [12]; at 3.7 µM -3% | [12]; at 11.0 µM -2% | [12]; at 33.0 µM -1% | [12]; at 100.0 µM 2% | [13]; at 1.2 µM -1% | [13]; at 3.7 µM -5% | [13]; at 11.0 µM -3% | [13]; at 33.0 µM -1% | [13]; at 100.0 µM 1% | [14]; at 1.2 µM -2% | [14]; at 3.7 µM -1% | [14]; at 11.0 µM -1% | [14]; at 33.0 µM -1% | [14]; at 100.0 µM 1% | [15]; [17] 5% | [15]; at 50.0 µM 68.9% | [16]; at 1.2 µM -4% | [16]; at 3.7 µM -3% | [16]; at 11.0 µM -6% | [16]; at 33.0 µM -21% | [16]; at 100.0 µM 3%
active: [5]; [18] 76% | [5]; at 50.0 µM 74.4% | [6]; [18] 79% | [6]; at 50.0 µM 78.1% | [8]; [18] 73% | [10]; [18] 82% | [10]; at 50.0 µM 71.8% | [11]; [18] 81% | [15]; [18] 86%
